Reference: PubChem BioAssay AID743279 (National Center for Advancing Translational Sciences (NCATS), 2014)
In all, about 360,000 compounds went through this assay and about 17,000 (4.7%) were called active. Roughly 5% stayed inconclusive and do not appear here. Rule as the data show it: active = activity change below about -50%; inconclusive = mostly about -30% to -49%; inactive = weaker than that. The sample as a whole holds a higher share of actives than the screen did.

Test: qHTS for Inhibitors of Inflammasome Signaling: IL-1-beta AlphaLISA Primary Screen
Conditions: THP-1 LPS/ATP IL-1B secretion, 16 h; at 57.5 µM, stronger effect = lower value
How it was run: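 THP-1 cells pretreated 1 hr with compounds (up to 57.5 uM final), then stimulated with LPS (250 ng/mL final) plus ATP (1.25 mM final); secreted IL-1B measured by AlphaLISA after 16 hr, decreased signal indicating inhibition.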
% is scaled to controls: 0 for no effect and ±100 for the full control effect.

Row | SMILES | activity change
1 | Cn1c(-c2ccco2)nc2cc3ccccc3cc21 | -69.2% (active)
2 | CNC(=O)c1ccc(CN(C)C(=O)c2cc(C3CC3)nc3c2cnn3C(C)C)cc1 | -23.4% (inactive)
3 | CC(C)C[C@H]1CNC(=S)N1C[C@H]1CCCN1C[C@H](Cc1ccc(O)cc1)N1C[C@H](Cc2ccc(O)cc2)N(CC2CCCCC2)C1=S | -11.2% (inactive)
4 | Cc1noc(C)c1/C=N/Nc1ccc2ccccc2n1 | -70.6% (active)
5 | O=c1[nH]nc(SCCS(=O)(=O)c2ccc(F)cc2)n1-c1ccccc1C(F)(F)F | -96.7% (active)
6 | COc1ccc(C(=O)OCC(=O)Nc2cccc(C(C)=O)c2)cc1OC | 20.1% (inactive)
7 | COc1ccccc1-c1cc(NC(C)=O)c2ncc(-c3ccc(F)cc3)n2c1 | -21.1% (inactive)
8 | COc1nnc(-c2ccc(C)c(S(=O)(=O)N(C)C)c2)c2ccccc12 | -11.4% (inactive)
9 | C[C@H]1CN([C@@H](C)CO)S(=O)(=O)c2ccc(-c3cccc(F)c3)cc2O[C@@H]1CN(C)C | -2.69% (inactive)
10 | O=C(CCCN1C(=O)C(c2ccccc2)Oc2cccnc21)Nc1ccccc1Br (stereo unspecified) | -9.67% (inactive)
11 | COc1ccccc1C(=O)c1ccccc1C(=O)c1ccccc1 | -7.51% (inactive)
12 | CC1=C[C@H]2Cc3cc(C)cc(C)c3S(=O)(=O)[C@@H]2C=C1 | -1.95% (inactive)
13 | O=C1[C@H]2[C@@H](c3ccc(C(F)(F)F)cc3)N[C@]3(CCCN(Cc4ccc(Br)cc4)C3=O)[C@H]2C(=O)N1Cc1ccccc1 | -13.1% (inactive)
14 | COc1ccc(N(C)S(=O)(=O)c2ccc3c(c2)CC(C)N3C(=O)C2CC2)c(OC)c1 (stereo unspecified) | -63.4% (active)
15 | COc1cccc(NC(=O)CN(C)C(=O)/C=C/c2cn(-c3ccccc3)nc2-c2cccs2)c1 | -24.8% (inactive)
16 | Cc1ccc(C)c(NC(CC(=O)c2ccccc2)C(=O)OCC(=O)c2cccs2)c1 (stereo unspecified) | 7.47% (inactive)
17 | C=CCn1c(CCNC(=O)c2ccccc2F)nnc1SCC(=O)Nc1ccc(OC)cc1 | 0.328% (inactive)
18 | CCCNC(=O)c1cc(C2CCCCN2S(=O)(=O)c2cn(C)cn2)on1 (stereo unspecified) | 1.68% (inactive)
19 | CC(C)CN(C(=O)Cn1c(=O)cnc2ccccc21)C1CCS(=O)(=O)C1 (stereo unspecified) | 5.99% (inactive)
20 | COc1ccc(S(=O)(=O)N2CCSCC2)cc1 | 0% (inactive)
21 | c1cc(-c2ccc3[nH]ccc3c2)n2ccnc2c1 | 10.3% (inactive)

Row | SMILES | activity change
22 | COc1cccc(CNc2nc3nc4c(c(=O)n3[nH]2)CCC4)c1 | -4.67% (inactive)
23 | C=CCc1ccc(OCC(O)CN2CCN(Cc3ccccc3)CC2)c(OC)c1 (stereo unspecified) | -7.39% (inactive)
24 | O=C(CN1C(=O)S/C(=C\c2ccccc2Cl)C1=O)NC1C=CS(=O)(=O)C1 (stereo unspecified) | -99.6% (active)
25 | Cn1c(=O)[nH]c(=O)c2c1nc(NCCCn1ccnc1)n2Cc1cccc(Br)c1 | 58.2% (inactive)
26 | O=C(C[C@H]1C[C@@H]2c3cc(NC(=O)C4CCC4)ccc3O[C@@H]2[C@H](CO)O1)NC1CCCCC1 | 13% (inactive)
27 | CC1CCN(C(=S)c2cccc(O)c2)CC1 | 10.7% (inactive)
28 | O=C(Nc1ccc(Cl)cc1)Nc1nnc(/C=C/c2ccccc2)s1 | 11.5% (inactive)
29 | CCCCN(C(=O)c1cccc(N2C(=O)c3ccccc3C2=O)c1)c1c(N)n(CCCC)c(=O)[nH]c1=O | 13% (inactive)
30 | Cc1cc([N+](=O)[O-])ccc1NC1CCCC1 | -6.41% (inactive)
31 | CCCCC(C(=O)OCC(=O)c1ccc(OC)cc1)N1C(=O)c2ccccc2C1=O (stereo unspecified) | -57.4% (active)
32 | CC(C)(O)C#Cc1ccc(CN2CCC(CO)(CCc3ccccc3)CC2)cc1 | -1.38% (inactive)
33 | COc1cc(CNC2CCCCC2)c(Br)cc1OC1CCCC1 | -64.3% (active)
34 | Cc1nc2ccccc2nc1CC(O)(c1ccccc1)c1ccccc1 | 3.22% (inactive)
35 | C=CCN1CCN(c2ccncc2S(=O)(=O)N2CCN(C)CC2)CC1 | -7.51% (inactive)
36 | CCn1c(=O)c2ccccc2n(CC(=O)N2CCCc3ccccc32)c1=O | -0.244% (inactive)
37 | CC(=O)Oc1ccc(OC(C)=O)c2c1C1C=CC2CC1 | -13.5% (inactive)
38 | O=C(Nc1ccc(N2CCOCC2)cc1)c1cccc2c(-c3ccc(F)c(F)c3)coc12 | -5% (inactive)
39 | CCCC(O)(c1ccc(OC)cc1)C(CN(C)C)c1ccccc1 (stereo unspecified) | -9.06% (inactive)
40 | COc1ccccc1-c1cc2nc(NCc3cccc(Cl)c3)ccn2n1 | -19.9% (inactive)
41 | COc1cccc(-c2cc3nc(NCc4ccccc4OC)n(C)c(=O)c3s2)c1 | 0.83% (inactive)
42 | COc1cccc(NC(=O)N(C)C[C@@H]2Oc3ncc(Br)cc3C(=O)N([C@@H](C)CO)C[C@H]2C)c1 | 2.84% (inactive)

Row | SMILES | activity change
43 | O=S1(=O)CC(N2CCN(c3ccccn3)CC2)CN1Cc1ccc(F)cc1 (stereo unspecified) | -7.1% (inactive)
44 | Cc1ccc(Nc2c(O)nc[nH]c2=O)cc1C | 13.4% (inactive)
45 | CC(=O)c1cc(CN2CCC(n3nccc3NC(=O)c3ccccc3Cl)CC2)cs1 | -15.4% (inactive)
46 | CC(Oc1ccc(Cl)cc1)c1ccnn1S(C)(=O)=O (stereo unspecified) | -4.95% (inactive)
47 | COc1cccc(OCc2cc(C(=O)N3CCN(C(=O)c4ccco4)CC3)no2)c1 | 6.56% (inactive)
48 | CC(=O)O[C@]1(C(C)=O)CC[C@H]2[C@@H]3C=C(C)C4=CC(=O)CC[C@]4(C)[C@H]3CC[C@@]21C | -10.2% (inactive)
49 | COc1cccc2oc(CCc3ccccc3)cc(=O)c12 | -5.15% (inactive)
50 | O=C1/C(=C\c2ccc([N+](=O)[O-])cc2)CS(=O)(=O)C/C1=C/c1ccc([N+](=O)[O-])cc1 | -99.9% (active)
51 | O=C(OCc1ccc(-c2ccccc2)cc1)c1cccc(O)c1 | -71.1% (active)
52 | Cn1c(Nc2cccc(Cl)c2)nc2ccccc21 | -6.01% (inactive)
53 | C[C@H](CO)N1C[C@H](C)[C@@H](CN(C)Cc2ccc3c(c2)OCO3)OCc2cnnn2CCCC1=O | 19.4% (inactive)
54 | CC1(C(=O)NS(=O)(=O)c2cccs2)CCN1C(=O)Cc1ccc(-c2ccccc2)cc1 (stereo unspecified) | 5.64% (inactive)
55 | CCCCn1c(CCCNC(=O)CC)nc2ccccc21 | 36.3% (inactive)
56 | CC1(C)CC(N2CCN(C(c3ccccc3)c3ccccc3)CC2)=CC(=[N+]2CCCCC2)C1 | -71.2% (active)
57 | COc1cc([N+](=O)[O-])cc([N+](=O)[O-])c1NC(=O)N1CCOCC1 | -92.7% (active)
58 | COc1ccc(-c2cc3c(c4c2ccn4C)C2CCC3C2)cn1 (stereo unspecified) | 0% (inactive)
59 | CCCCNC(=O)OC1CC2CC1[C@H]1CCCCN1C2=O (stereo partly specified) | 12.3% (inactive)
60 | COc1cc(C(=O)OC(C)C(=O)NCC2CCCCC2)cc(NC(=O)c2ccco2)c1OC (stereo unspecified) | -6.5% (inactive)
61 | CCOC(=O)[C@]12CCC=C1N(Cc1cccc3ccccc13)C(=O)[C@H](CC(=O)NCc1cccc(C(F)(F)F)c1)C2 | -21.1% (inactive)
